# Assay outcomes from PubChem.
# Most compounds without a hit are left out; they make up all but 2.5% or so of the library.
# MBD2 inh = MBD2-methylated oligo binding inhibition. Q9UBB5. TR-FRET, MBD2 binding to methylated oligonucleotide. inhibition, % at 4.4 µM. 0.31% of 370,000 active. AID 686964; in the data active = inhibition above about 13%
# LEDGF integ inh = blocks HIV-1 LEDGF/p75-dependent DNA integration; TR-FRET IN-LEDGF/p75 DNA integration, Eu/Cy5; inhibition, % at 3.7 µM; 0.64% of 370,000 active; AID 743269;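 active = inhibition above the screen-wide mean plus 3 SD, cut at about 13% in these data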;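 note: signal is the Cy5 over europium emission ratio at 671 and 618 nm; 0% = plate median of compound wells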
# UHRF1 MBD2 ctr = blocks human UHRF1 binding to methylated DNA; Q96T88; UHRF1 binding to methylated oligo, TR-FRET; inhibition, % at 4.4 µM; 0.75% of 370,000 active; AID 687016;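 note: UHRF1 SRA domain binding a hemimethylated CpG hairpin DNA probe; 0% = median of test compound wells and 100% = reference inhibitor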
# PRMT1 FP inh = blocks human protein arginine methyltransferase 1; recombinant PRMT1, activity-based probe fluorescence polarization; inhibition, % at 2.79 µM; 1.3% of 370,000 active; AID 652257;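 active = inhibition above about 21% made by adding two undisclosed values, limit read from the data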
# Target sequence (Q99873 whole entry, looked up): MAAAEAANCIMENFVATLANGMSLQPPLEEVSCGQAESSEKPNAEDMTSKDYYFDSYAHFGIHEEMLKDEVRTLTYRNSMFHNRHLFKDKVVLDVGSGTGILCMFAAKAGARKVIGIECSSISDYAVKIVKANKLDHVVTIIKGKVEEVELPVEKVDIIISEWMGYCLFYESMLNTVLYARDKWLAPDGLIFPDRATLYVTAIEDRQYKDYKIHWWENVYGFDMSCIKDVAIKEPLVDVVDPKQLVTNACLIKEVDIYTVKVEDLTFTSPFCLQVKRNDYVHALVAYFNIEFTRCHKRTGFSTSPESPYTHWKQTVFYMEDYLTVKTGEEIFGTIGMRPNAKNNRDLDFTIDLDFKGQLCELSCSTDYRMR
# PRMT1 confirm = confirmation of human PRMT1 inhibitors | inhibition, % at 2.79 µM | recombinant His-PRMT1, activity-based probe fluorescence polarization | shares compounds with PRMT1 FP inh | 42% of 3,300 active | AID 687036;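 active = mean inhibition across replicates above the hit cutoff derived for the earlier primary screen, cut at about 22% in these data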
# UHRF1 ctr MBD2 = counter-screen for MBD2 inhibitors: human UHRF1 methylated DNA binding inhibitors; UHRF1 binding to methylated oligonucleotide, TR-FRET; shares compounds with MBD2 inh; AID 720530; inhibition, % at 4.4 µM; 25% of 1,000 active;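 note: UHRF1 SRA domain binding a labeled hemimethylated CpG hairpin DNA; 0% = vehicle only and 100% = reference inhibitor with vehicle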
# MBD2 confirm = confirmation of human MBD2-DBD methylated oligonucleotide binding inhibitors; shares compounds with MBD2 inh; TR-FRET MBD2-DBD binding to methylated oligonucleotide; inhibition, % at 4.4 µM; 26% of 1,000 active; AID 720531; in the data active = inhibition above about 14%
# IN multimer up = HIV-1 integrase multimerization activation, counter-screen. 17% of 2,000 active. shares compounds with LEDGF integ inh. TR-FRET HIV-1 integrase multimerization, biochemical. activation, % at 7.7 µM; in the data active = activation above about 8.9%
# TR-FRET interf = optically interferes with TR-FRET readout in LEDGF counter-screen | shares compounds with LEDGF integ inh | TR-FRET optical interference counterscreen, HIV-1 IN multimerization | inhibition, % at 7.7 µM | 2,000 tested, under 10 active;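 active = inhibition above the mean over all tested compounds plus 3 SD, which no compound reached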;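 note: 0% = integrase with antibodies and DMSO and 100% = antibodies without integrase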
# LEDGF integ conf = LEDGF/p75-dependent HIV-1 integration inhibition, confirmation; AID 1053136; TR-FRET LEDGF/p75-dependent HIV-1 integration, biochemical; 36% of 2,000 active; shares compounds with LEDGF integ inh; inhibition, % at 3.7 µM; in the data active = inhibition above about 14%
# * hit, by the source's call; . = not tested or not shown. Cut-off read from the data, not from the text of the source, unless noted: active = inhibition above about 21%; inactive = the rest.
SMILES,MBD2 inh,LEDGF integ inh,UHRF1 MBD2 ctr,PRMT1 FP inh,PRMT1 confirm,IN multimer up,TR-FRET interf,LEDGF integ conf,others
CN(CCC#N)C(=O)COC(=O)c1c2c(nc3ccccc13)/C(=C\c1ccco1)CC2,20*,50*,41*,32*,20,21*,-104,70*,UHRF1 ctr MBD2=35*;MBD2 confirm=29*
CCN(CCNC(=O)c1ccc(CSc2nc3ccncc3[nH]2)cc1)c1ccccc1,-1,-3,-2,-2,.,.,.,.,
O=C(O)/C(=C\c1ccco1)NC(=O)c1cccc2ccccc12,13,29*,21*,33*,7,3,-17,7,
CC(C)(C)CC(=O)NC(=S)Nc1ccccc1C(F)(F)F,16*,1,23*,1,.,.,.,.,UHRF1 ctr MBD2=11;MBD2 confirm=4
COc1ccc(C(=O)OCCOc2cccc(Cl)c2)cc1S(=O)(=O)N1CCOCC1,-1,-4,0,-1,.,.,.,.,
O=C(O)c1ccc2c(c1)C1C=CCC1C(c1ccncc1)N2 (configuration not stated),-1,2,3,-5,.,.,.,.,
O=C(/C=C/c1ccco1)N1CCc2ccccc21,-1,4,-2,4,.,.,.,.,
O=S(=O)(Nc1cc(Sc2cccc3cccnc23)c(O)c2ccccc12)c1ccccc1,-24,17*,-31,91*,67*,0,-1,-11,
CCN(CC)c1ccc(C2C(C(=O)Nc3ccccn3)=C(C)NC3=C2C(=O)CC(C)(C)C3)cc1 (configuration not stated),-1,-1,-4,-2,.,.,.,.,
CN(C)CCNC(=O)/C=C/c1cn(-c2ccccc2)nc1-c1cc2ccccc2oc1=O,4,-3,-2,3,.,.,.,.,
O=C(NCCc1ccccc1)c1ccc2c(c1)S(=O)(=O)c1ccccc1C2=O,6,-3,0,-2,.,.,.,.,
O=S(=O)(Nc1nc(-c2ccco2)c(-c2ccco2)s1)c1ccc(F)cc1F,23*,35*,59*,45*,20,1,-5,10,UHRF1 ctr MBD2=11;MBD2 confirm=4
COc1ccc(NS(=O)(=O)c2ccc3c(c2)[C@H]2C=CC[C@H]2[C@@H](c2ccc(C(=O)O)cc2)N3)cc1,5,52*,20,38*,21*,26*,-94,58*,
N=C1/C(=C\c2ccc(SCc3ccco3)o2)C(=O)N=C2SC=NN12,12,49*,51*,51*,12,8,-39,50*,
O=C(OCn1nnc2ccccc2c1=O)c1cccc(S(=O)(=O)N2CCOCC2)c1,1,2,0,-1,.,.,.,.,
O=C(NCCSc1c[nH]c2ccccc12)c1c(F)cccc1F,0,-2,-1,4,.,.,.,.,
Cc1cc(C)n2c(Nc3ccc4c(c3)OCCO4)c(-c3ccc(C)o3)nc2n1,16*,24*,26*,31*,3,2,-8,4,UHRF1 ctr MBD2=2;MBD2 confirm=2
O=C(CCN1C(=O)/C(=C/c2ccco2)SC1=S)Nc1ccc(O)cc1C(=O)O,68*,78*,95*,68*,38*,19*,-98,46*,UHRF1 ctr MBD2=38*;MBD2 confirm=8
O=C1NC(=S)NC1=Cc1ccco1,21*,56*,61*,64*,13,7,-34,41*,UHRF1 ctr MBD2=19;MBD2 confirm=4
COc1cccc2c1C(=O)c1c(O)c3c(c(O)c1C2=O)CC(O)(C(C)=O)CC3OC1CC(N(C)C)C(O)C(C)O1 (configuration not stated),111*,14*,96*,193*,154*,3,-16,32*,UHRF1 ctr MBD2=101*;MBD2 confirm=111*
COc1ccc([N+](=O)[O-])c(O)c1C(C)=O,1,-1,-1,7,.,.,.,.,
Clc1ccc(NN(Cc2ccncc2)c2ccc(Cl)cc2)cc1,-1,-2,-1,-3,.,.,.,.,
CC(C)NC(=O)N(C)C[C@@H]1Oc2cc(Br)ccc2S(=O)(=O)N([C@@H](C)CO)C[C@H]1C,-4,0,1,-3,.,.,.,.,
O=C(/C=C/c1ccco1)NC(=S)Nc1cccc(C(=O)O)c1,17*,44*,70*,34*,30*,9,-43,16*,UHRF1 ctr MBD2=56*;MBD2 confirm=18*
CC(=O)c1cccc(NC(=O)CN(C2CCCCC2)S(C)(=O)=O)c1,0,-1,1,0,.,.,.,.,
SMILES,MBD2 inh,LEDGF integ inh,UHRF1 MBD2 ctr,PRMT1 FP inh,PRMT1 confirm,IN multimer up,TR-FRET interf,LEDGF integ conf,others
O=C(OCC(=O)N1CCCC1)c1cc(F)c(F)cc1Cl,1,0,-1,1,.,.,.,.,
COC(=O)c1cc(C(=O)OCC(=O)NC(=O)NCc2ccccc2)cc([N+](=O)[O-])c1,17*,-1,19,5,.,.,.,.,UHRF1 ctr MBD2=4;MBD2 confirm=2
CN(C)CCn1nnnc1SCC1=C(C(=O)O)N2C(=O)[C@@H](NC(=O)Cc3csc(N)n3)[C@H]2SC1,9,24*,39*,46*,9,6,-28,19*,
COC(=O)[C@H](CC(C)C)N(Cc1cn(Cc2ccccc2)nn1)S(=O)(=O)c1ccccc1Br,1,1,0,-2,.,.,.,.,
O=C(NCCN1CCCCC1)Nc1ccccc1F,-2,-2,-1,-1,.,.,.,.,
C=CCn1c(SCC(=O)OC(C)C)nnc1-c1ccc(C)cc1,14*,2,0,40*,-3,.,.,.,UHRF1 ctr MBD2=8;MBD2 confirm=4
CC(C)CN1C(=O)[C@@]2(CC(=O)N(C)C2c2ccccc2)c2cc(-n3cc(CCc4ccccc4)nn3)ccc21 (some centres not stated),-2,7,0,-5,.,.,.,.,
CC(=O)Nc1sc(N/N=C\c2cccc(Cl)c2)nc1-c1cccs1,6,-3,0,11,.,.,.,.,
Cc1noc(C)c1NC(=O)N(C)C[C@@H]1Oc2ccc(NC(=O)Cc3cn(C)c4ccccc34)cc2CC(=O)N([C@H](C)CO)C[C@@H]1C,3,4,0,-1,.,.,.,.,
O=C(C1=C(O)C(=O)N(CCN2CCOCC2)C1c1ccc(Cl)cc1)c1cc2ccccc2o1 (configuration not stated),16*,1,-2,2,.,.,.,.,UHRF1 ctr MBD2=6;MBD2 confirm=-2
O=C(O)c1cccc(-n2cccc2/C=C\[N+](=O)[O-])c1,17*,32*,58*,36*,5,3,-15,6,UHRF1 ctr MBD2=26*;MBD2 confirm=3
CN(CC(=O)Nc1cc(C(F)(F)F)ccc1-n1cncn1)Cc1ccccc1N1CCOCC1,-2,0,0,1,.,.,.,.,
